Compound activity deposited in PubChem by National Center for Advancing Translational Sciences (NCATS).
Gal4-VP16 FLuc: Gal4-VP16 reporter inhibition counter-screen; Drosophila S2 Gal4-VP16 UAS-luciferase, luminescence, 20 h; Potency, µM (top dose mostly 53.6 µM), for the others: top-dose activity, negative = inhibition, usual class: inhibitors; 310,000 compounds, 3.5% hits; AID 2546;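 also: Gal4-VP16 expression switched on by copper sulfate through the metallothionein promoter; potency is read from the fitted curve at half-maximal effect; % is scaled to controls: 0 for no effect and ±100 for the full control effect; nearly all actives have a fitted effect of over 50% in size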
RORg inh: blocks mouse ROR gamma transcriptional activity; Potency, µM (top dose mostly 53.6 µM), for the others: at the highest dose activity change, negative = inhibition, hits mostly inhibitors; AID 2551; Drosophila S2 Gal4-RORgamma UAS-luciferase reporter, 20 h; P51450; 310,000 compounds, 5.4% hits; also: potency is read from the fitted curve at half-maximal effect; % is scaled to controls: 0 for no effect and ±100 for the full control effect; nearly all actives have a fitted effect of over 60% in size
Target sequence (P51450 whole entry, looked up, the tested form may be a part): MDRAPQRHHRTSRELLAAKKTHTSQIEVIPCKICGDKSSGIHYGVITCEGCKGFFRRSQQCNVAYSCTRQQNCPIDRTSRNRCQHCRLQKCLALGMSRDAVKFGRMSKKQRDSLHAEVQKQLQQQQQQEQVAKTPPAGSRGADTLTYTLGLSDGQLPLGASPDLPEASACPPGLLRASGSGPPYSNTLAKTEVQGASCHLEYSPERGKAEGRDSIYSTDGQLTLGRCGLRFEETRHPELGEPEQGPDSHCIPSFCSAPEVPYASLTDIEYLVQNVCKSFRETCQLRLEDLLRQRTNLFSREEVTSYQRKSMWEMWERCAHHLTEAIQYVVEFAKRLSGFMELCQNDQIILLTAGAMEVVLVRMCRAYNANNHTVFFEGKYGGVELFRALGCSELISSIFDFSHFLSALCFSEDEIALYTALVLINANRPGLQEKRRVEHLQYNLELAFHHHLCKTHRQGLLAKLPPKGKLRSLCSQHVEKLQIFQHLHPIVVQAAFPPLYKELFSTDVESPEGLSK
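ROR gamma transcriptional activity was tracked as Gal4-UAS luciferase output in stably transfected Drosophila Schneider cells, with compound added 1 hr before 700 uM copper sulfate induction and a 20 hr ambient-temperature incubation.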
BRCA1 expr up: activators of BRCA1 expression | MCF7-BRCA1-FFLuc reporter, luminescence, 48 h; response scale: scaled: vehicle 0%, 10 µM genistein 100% | Potency, µM (doses to about 46.1 µM), for inactives: at the highest dose activation, most hits filed as activators | 380,000 compounds, 1.1% hits | AID 624202; also: potency is read from the fitted curve at half-maximal effect; nearly all actives have a fitted effect of over 80% in size
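Luminescence from a BRCA1-driven firefly luciferase in MCF7 cells was read after 48 h compound exposure at 37 C. Data normalized against DMSO and a 10microM genistein activation control, then curve-fitted across the titration.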
Giardia kill: kills Giardia lamblia | Giardia lamblia trophozoite viability | activity change, % at 7.66 µM, hits read low | 340,000 compounds, 0.15% hits; in the data active = activity change below about -80%; inconclusive = between about -30% and that limit;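 also: parasites exposed to compound for two days anaerobically before the ATP read; % is scaled to controls: 0 for no effect and ±100 for the full control effect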
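ATP-content bioluminescence gauges trophozoite survival. Cells (100/well) receive compound and incubate anaerobically for 48 hrs at 37 deg C; detection reagent follows for 15-30 min at room temperature.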
p53 reactivation: restores transcriptional activity of mutant p53; H1299 p53-A138V BP100-luciferase reporter, luminescence, 24 h; Potency, µM (titrated, usually from 92.2 µM), inactives show at the top dose activity change, positive = activation, hits mostly activators; 320,000 compounds, 0.063% hits; AID 504706; also: potency is read from the fitted curve at half-maximal effect; % of control where 0% means no effect; nearly all actives have a fitted effect of over 45% in size
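p53-null H1299 cells stably carrying temperature-sensitive p53-A138V and a BP100-luciferase reporter were pinned with compounds (4-point, 1:5 series) and held 24 hrs at 37 deg C. Luminescence was read 10 min after detection reagent.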
ELG1 repair inh: inhibitors of ELG1-dependent DNA repair in HEK293T cells; 330,000 compounds, 2.3% hits; HEK293T ELG1-luciferase reporter, luminescence, 16 h; DNA damage induced by 5-fluorouridine; Potency, µM (doses to about 46.1 µM), for the others: at the highest dose activity change, negative = inhibition, usual class: inhibitors; also: potency is read from the fitted curve at half-maximal effect; % is scaled to controls: 0 for no effect and ±100 for the full control effect; nearly all actives have a fitted effect of over 55% in size
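Quantitative HTS, concentration-response format. 2,000 cells/well co-treated with 5-fluorouridine and compound, 16 hr in 5% CO2 at 37 °C; ONE-Glo luminescence read after 30 min.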
* marks the source's active call; other numbers are inactive results; u = inconclusive; x = not tested or not shown. In the library only some 7.6% were active in any assay of this set; here they are far more common. Unless noted, calls follow the shape of the dose curve; as a rule, active = well fitted curve in the direction sought with a large enough effect; inconclusive = small, poorly fitted or top-dose-only effect, or another doubt; inactive = no such curve, though single readings can be large; an effect the other way counts as inactive or inconclusive.

SMILES	Gal4-VP16 FLuc	RORg inh	BRCA1 expr up	Giardia kill	p53 reactivation	ELG1 repair inh
COc1cccc(C2CC3(CC(C)(C)NC(=S)N3)Oc3cc(O)ccc32)c1 (configuration not stated)	-1%	-38%	-28%	13	-7%	u
COCCN=c1scc(-c2ccco2)n1/N=C/c1ccc(O)c(O)c1O	-1%	u	20%	6	0%	20%
Cc1nc(NCCOc2ccccc2)sc1C(=O)Nc1ccccc1	-1%	-34%	22%	u	11%	u
NC(=O)c1ccc(NCCc2ccco2)cc1	x	x	25%	x	x	x
O=C(NC(=S)Nc1nc(-c2ccc(Br)cc2)cs1)c1cccnc1	u	1.1µM*	5%	7	8%	u
O=C(N/N=C/c1ccoc1)c1ccccc1O	18µM*	10µM*	-1%	7	11%	18%
COc1ccccc1/C=C/C(=O)NC(=S)NC(C)C	-4%	u	-28%	-26	10%	u
CCOc1ccc(Nc2oc(-c3cccs3)nc2C#N)cc1	-5%	9%	37%	3	x	x
O=C(/C=C/c1cccc2ccccc12)N1CCOCC1	-7%	36%	10µM*	-14	9%	u
Cc1nc(=S)c2c([nH]1)-c1ccccc1CC21CCCCC1	1µM*	0.2µM*	-23%	-21	1%	9%
Cc1nn(C)cc1C(=O)NNC(=S)Nc1ccccc1	-1%	u	16%	-8	7%	u
CCN(CC)c1ccc(NC(=O)c2ccco2)c(C)c1	5%	3%	44%	2	8%	u
Cc1ccc(NC(=O)C(C)N2CCOCC2)c(C(=O)c2ccccc2)c1 (configuration not stated)	4%	11%	-4%	-13	-1%	-10%
CCOC(=O)c1[nH]c2ccc(OC)cc2c1NC(=S)N1CCN(c2ccccc2)CC1	-19%	-3%	-31%	-6	10%	u
O=c1c(-c2ccc(Cl)cc2)[n+]([O-])c2ccccc2n1OCc1ccccn1	-5%	-11%	-6%	-24	0%	2%
COc1ccccc1-c1nc(-c2cccc(C)c2)no1	22µM*	u	-36%	1	u	u
Cc1noc(C)c1S(=O)(=O)NC(=O)C1(C)CCN1C(=O)Cc1ccc(-c2ccccc2)cc1 (configuration not stated)	x	x	14%	x	x	x
Cc1cccc(-n2nnc(C(=O)Nc3ccc(F)cc3)c2N)c1	-2%	u	4.5µM*	5	u	u
Nc1c(Cl)ncnc1N/N=C/c1ccc(O)cc1	13µM*	10µM*	37%	1	4%	u
COc1ccc(/C=N/NC(=O)c2nc(-c3ccccc3)n(-c3ccccc3)n2)cc1OC	-12%	11%	-6%	16	-2%	13µM*
CSCc1cc(N(C)c2ccccc2)nc(-c2ccccn2)n1	3.2µM*	0.56µM*	-49%	20	-2%	u
O=C(N/N=C/C=C/c1ccccc1[N+](=O)[O-])c1cccnc1	0%	0%	-28%	0	1%	13%
Cc1c(Br)cccc1NC(=O)C1(C)CCN1Cc1ccccc1OC(F)F (configuration not stated)	x	x	-21%	x	x	x
Cc1cc(NC(=O)CSc2nc(C3CC3)nc3sc4c(c23)CCC(C)C4)no1 (configuration not stated)	x	x	u	1	x	x
CCC(C)NC(=O)c1csc2c1CCCCC2 (configuration not stated)	1%	11%	28%	0	0%	u
SMILES	Gal4-VP16 FLuc	RORg inh	BRCA1 expr up	Giardia kill	p53 reactivation	ELG1 repair inh
NC(=S)N/N=C/c1cn(-c2ccccc2)nc1-c1cccnc1	8.9µM*	6.3µM*	38%	11	1%	2%
Cc1nc(S(=O)(=O)N(C)c2ccccc2)c(C#N)c(C)c1Cl	-25%	-47%	-83%	-1	-6%	23µM*
Cc1cc(C(=O)NC2CCCc3c2cnn3-c2ccc(C)c(C)c2)no1 (configuration not stated)	-24%	u	2%	-26	-2%	-6%
S=C(c1ccccc1)N1CCN(c2ccccc2)CC1	x	x	-2%	15	x	x
CCCN1CN(CCc2ccccc2)CNC1=S	1.8µM*	1.1µM*	-3%	-8	-8%	3%
CCC1(C)Cc2c(sc3nc(NN)n(C)c(=O)c23)CO1 (configuration not stated)	14µM*	-10%	-79%	-7	-1%	u
CC(/C=C/c1ccccc1)=N/NC(=O)c1cc([N+](=O)[O-])cc([N+](=O)[O-])c1	0.18µM*	0.18µM*	-58%	6	3%	-21%
Cc1ccc(C2CC(C(F)(F)F)n3nc(C(=O)NCc4c(C)nn(C)c4C)c(Cl)c3N2)cc1 (configuration not stated)	u	-4%	-79%	-18	5%	12µM*
O=C(N/N=C/c1ccccn1)c1cc(Br)ccc1O	4.5µM*	4µM*	25%	u	u	14%
CCc1ccc(N2Cc3ccccc3C2)cc1	-3%	-11%	106%	24	u	u
O=C(/C=C/c1ccccc1)NCCSCc1ccccc1	13µM*	u	45%	-16	u	u
O=C(CN1CCN(S(=O)(=O)c2ccc(Br)cc2)CC1)c1ccc(O)c(O)c1	15%	-24%	-18%	2	8%	4%
Cn1c(=O)c2c(nc(Br)n2CC(=O)C23CC4CC(CC(C4)C2)C3)n(C)c1=O	-2%	20%	-56%	-5	1%	15µM*
CCOC(=O)c1c(C)n(C)c2ccc(OCC(O)CN3CCCCCC3)cc12 (configuration not stated)	-9%	-35%	2%	8	2%	2%
NC(=S)N/N=C1\CC(c2ccc3c(c2)OCCCO3)Oc2ccc(F)cc21 (configuration not stated)	0.56µM*	-5%	-55%	-29	-7%	3.7µM*
CCN(CC)C(=S)NC(=O)c1ccc(Cl)cc1Cl	1.6µM*	0.79µM*	6%	-17	1%	-4%
Cc1nnnn1/C(=C\c1ccccc1)C(=O)OCC(=O)N(C)C1CCS(=O)(=O)C1 (configuration not stated)	0%	11µM*	0%	5	0%	-5%
Cn1c(=O)c2c([nH]c(=S)n2Cc2ccc(Cl)cc2)n(C)c1=O	u	13µM*	3%	-11	2%	-6%
COc1ccccc1CC(=O)Nc1cccc(C(=O)NN2C(=O)c3ccccc3C2=O)c1	-2%	3%	2%	-8	2%	-1%
O=C(CSc1nc2ccc(Nc3nc(N4CCCC4)nc(N4CCCC4)n3)cc2s1)NCc1ccco1	9%	9%	-7%	1	-2%	u
COc1ccc2[nH]cc(S(=O)(=O)c3ccc(F)cc3)c(=O)c2c1	u	28%	0%	-1	5%	-24%
Clc1ccc(C[n+]2cc(-c3ccccc3)n3c2CCC3)cc1Cl	-8%	18%	-41%	27	13%	u
